From PubChem
AMA1-RON2 inh – disrupts binding of P. falciparum AMA1 to RON2. AlphaScreen AMA1-biotinylated RON2 peptide binding. Potency, µM (top dose mostly 58.2 µM), without a hit: at the top dose activity change, negative = inhibition, actives largely listed as inhibitors. 360,000 tested, 0.2% active. AID 720542;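 also: 0% = vehicle wells and -100% = peptide control; nearly all actives have a fitted effect of over 45% in size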
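AMA1 (3D7) with his tag at 25 nM final met compounds first, then biotinylated RON2 peptide at 25 nM; detection used donor plus acceptor beads, 10 µg/mL apiece, read by AlphaScreen after 30 min at room temperature.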
Pf growth 48h – inhibits P. falciparum growth in the first generation, 48 h; P. falciparum luciferase growth in erythrocytes, 48 h; Potency, µM (doses to about 28.7 µM), for the others: top-dose activity change, negative = inhibition, hits mostly inhibitors; 310,000 tested, 5.9% active; also: % is scaled to controls: 0 for no effect and ±100 for the full control effect
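In quantitative HTS format, infected erythrocytes bearing luciferase-reporter parasites were treated for a single generation at 37 C. Luminescence after adding detection reagent served as the growth measure.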
NS1 function inh – inhibitors of influenza NS1 protein function; 270,000 tested, 0.4% active; AID 2326; Potency, µM (highest dose often 46.1 µM), inactives show top-dose activity, positive = more growth; calls by dose curve; also: actives are rising curves; nearly all actives have a fitted effect of over 50% in size
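Growth recovery, yeast-based: influenza A NS1 expressed in S. cerevisiae causes slow growth, and suppressors are detected by OD600. The parent strain without NS1 is used as positive control.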
Pf growth 96h – inhibits malaria parasite growth, 96 h; Potency, µM (top dose mostly 28.7 µM), without a hit: at the top dose activity change, negative = inhibition, hits mostly inhibitors; 320,000 tested, 6.9% active; P. falciparum luciferase reporter growth, 96 h; also: % is scaled to controls: 0 for no effect and ±100 for the full control effect
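Luminescence readout: decreased luciferase signal marks inhibited growth of reporter-expressing P. falciparum in infected red cells (2% hematocrit, 0.05% parasitemia final), exposed to compound two generations (96 h, 37 C, 5% CO2).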
Sm TGR block – blocks Schistosoma mansoni thioredoxin glutathione reductase. Q962Y6. purified TGR, DTNB reduction, TNB absorbance 405 nm. Potency, µM (doses to about 114 µM), without a hit: top-dose activity change, negative = inhibition, usual class: inhibitors. 360,000 tested, 3% active. AID 485364; also: % is scaled to controls: 0 for no effect and ±100 for the full control effect; nearly all actives have a fitted effect of over 60% in size
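TGR 20 nM + NADPH 100 uM (dispensed conc.), cpd preinc 15 min RT; start with NADPH (500 uM addition) then DTNB (15 mM addition). Kinetic TNB absorbance, 405 nm filter. Four-parameter Hill fit across titration.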
An asterisk follows results filed as active; ? = inconclusive; · = not tested or not shown; [ ] = dose if it differs, or a comment. The list is not random: actives were taken first. Their share in the collection is about 11%. Unless noted, calls follow the shape of the dose curve; as a rule, active = well fitted curve in the direction sought with a large enough effect; inconclusive = small, poorly fitted or top-dose-only effect, or another doubt; inactive = no such curve, though single readings can be large; an effect the other way counts as inactive or inconclusive. Potency is read from the fitted curve at half-maximal effect.

SMILES	AMA1-RON2 inh	Pf growth 48h	NS1 function inh	Pf growth 96h	Sm TGR block
COc1cc(Br)c(-c2sc(Nc3ccccc3)n[n+]2-c2ccc(F)cc2)cc1OC	78%	1.9µM*	-14%	3.7µM*	3%
CCc1ccc(NC(=O)CN2C(=O)C(c3ccc(Cl)cc3)=NC23CCCCC3)cc1	·	·	·	·	11%
COc1cccc(CCNC(=O)CCc2nnc(Cc3cc(OC)ccc3OC)o2)c1	-6%	-12%	-15%	-22%	-13%
CCC(C(=O)Nc1cc(F)ccc1F)n1nc(C)c2c(C)n(-c3ccc(C)cc3)nc2c1=O (centres undefined)	-11%	?	2%	8.3µM*	1%
CSc1ccc(CN(C)C(=O)CNC(=O)c2ccc3c(c2)OCO3)cc1	-6%	4.1µM*	·	8.3µM*	2%
Cc1ccc(OCCCCNC(C)(C)C)c([N+](=O)[O-])c1	?	?	2%	3.7µM*	-8%
CCOc1ccc2nc(N(CCCN(C)C)C(=O)c3ccc4c(c3)CCCC4)sc2c1	-12%	?	-7%	5.9µM*	3%
COc1ccc(C(c2nnnn2CC2CCCO2)N2CCN(c3ccc(F)cc3)CC2)cc1 (centres undefined)	-14%	?	-11%	8.3µM*	-24%
COC(=O)c1ccccc1NC(=S)NC(=O)CC(C)C	5%	19%	3%	42%	-23%
Cc1nn(-c2ccccc2)c2nc(C3CC3)cc(C(=O)Nc3cccc(F)c3)c12	·	·	·	·	5%
Cc1cc(Nc2ccccc2)nc2cc(O)ccc12	1%	0.33µM*	-13%	-28%	3%
O=c1[nH]c2cc3c(cc2cc1CN(Cc1nnnn1C1CCCC1)C1CCCC1)OCCO3	-13%	·	4%	9.3µM*	50µM*
COc1ccc(NC(=O)CCCCCn2nnc3ccccc3c2=O)cc1	-14%	-22%	-6%	-17%	12%
O=C(CN(C(=O)Cn1nnc(-c2cccs2)n1)c1ccc2c(c1)OCCO2)NCc1ccccc1	6%	?	?	?	-6%
Cc1ccccc1CNC(=O)c1oc2c(c1C)-c1nn(Cc3ccc(Cl)cc3)cc1CC2	·	·	·	·	17%
CC(/C=N/NC(=O)Cc1cccn1C)=C\c1ccco1	-16%	17%	13%	48%	25µM*
CC(=O)Oc1ccc(N(C(C)=O)S(=O)(=O)c2ccc(C)cc2C)c2ccccc12	-3%	8.3µM*	5%	2.6µM*	-3%
Cc1ccc(CCN2CC(C(=O)NCCC(C)C)CC2=O)cc1 (centres undefined)	-6%	-20%[0.00184 µM]	3%	10%	-25%
COc1ccc2[nH]c3c(=O)n(/N=C/c4ccc(OC)c(CN5CCCC5)c4)c(C)nc3c2c1	-1%	?	8%	?	?
CC1CCC2(CC1)NC(=O)N(NC(=O)c1ccc(OC(C)C)cc1)C2=O (centres undefined)	-1%	13%	·	28%	-2%
C=CCn1c(SCC(C)=O)nc2scc(-c3ccco3)c2c1=O	-18%	-20%	11%	-3%	2.8µM*
O=C(c1nc2ccccn2c1CNCCCn1ncc2ccccc21)N1CCOCC1	6%	7%	-2%	?	0%
COc1cc(CNC(=O)c2ccccc2NC(=O)C2=C(C)OCCS2)cc(OC)c1OC	-9%	13µM*	1%	?	-1%
CN(C)c1ccc(CN(C(=O)c2ccccc2Br)C2CCS(=O)(=O)C2)cc1 (centres undefined)	-4%	-13%	-9%	13µM*	-23%
Clc1ccc(C[n+]2c(-c3ccccc3)cc(-c3ccccc3)cc2-c2ccccc2)cc1	-4%	0.37µM*	·	0.33µM*	-22%
SMILES	AMA1-RON2 inh	Pf growth 48h	NS1 function inh	Pf growth 96h	Sm TGR block
CCN1CC2([N+](=O)[O-])C=CC(=O)C([N+](=O)[O-])(C1)C2CC(=O)c1ccccc1 (centres undefined)	0%	-4%	13%	·	13µM*
CCOC(=O)C1CCN(Cc2cc(Cl)c3ccccc3c2O)CC1	-14%	1.2µM*	-41%	1.2µM*	4.5µM*
CC(OC(=O)c1nn(C)c(=O)c2ccccc12)C(=O)NC1CCCCC1C (centres undefined)	14%	27%	·	3%	5%
O=S(=O)(O)c1cccc2c(N=Nc3ccc(O)c4ncccc34)cccc12	-89%	?	7%	-17%	-31%
COC(=O)C1CN(C(=O)C(C)Oc2cccc(C)c2C)c2ccccc2O1 (centres undefined)	22%	-25%[0.00184 µM]	-3%	5%	7%
CNC(=O)CSc1nnnn1-c1cc(C)ccc1C	-3%	-9%	7%	3%	6%
COc1cc(OC)cc(N(C(=O)C2COc3ccccc3O2)C(C(=O)NC2CCCCC2)c2ccc(O)cc2)c1 (centres undefined)	-3%[11.6 µM]	13µM*	13%	7.4µM*	-7%
CCOc1ccc(C2(C)NC(=O)N(CCN(C)C)C2=O)cc1 (centres undefined)	1%	-20%	-2%	?	-2%
O=C(Cc1ccc(Cl)c(Cl)c1)NC1CCCCCC1	6%	-16%	-2%	?	-1%
CN(Cc1ccccc1)C(=O)CCS(=O)(=O)c1ccc2c(c1)n(C)c(=O)c(=O)n2C	-7%	-5%	5%	-22%	22µM*
COc1ccc(-c2c(C)oc3c(CN4CCCC(C)C4)c(O)ccc3c2=O)cc1OC (centres undefined)	-1%	?	-3%	?	-2%
Cc1cccc(OCc2ccc(-c3nc(C#N)c(NCc4cccnc4)o3)o2)c1	·	·	·	·	-1%
CC1CN(c2nc3c(c(=O)n(Cc4ccc(Cl)c(Cl)c4)c(=O)n3C)n2C)CC(C)O1 (centres undefined)	-2%	6.6µM*	-118%	·	6%
Oc1ccccc1CN1CCN(C(O)(c2ccccc2)c2ccccc2)CC1	-13%	5.9µM*	1%	5.2µM*	-1%
Nc1ccn([C@@H]2O[C@H](C(=O)N3CCN(Cc4ccccn4)CC3)[C@@H](O)[C@H]2O)c(=O)n1	46%	·	·	·	·
COc1ccccc1NC(=O)CSc1nc2c(oc3ccccc32)c(=O)n1-c1ccc(C)cc1	·	·	·	·	1%
Cc1ccc(S(=O)(=O)CNC(=S)c2cccc(C)c2)cc1	-5%	·	-12%	-2%	3.5µM*
Cc1cccc(C)c1-n1nnnc1C(c1ccnc2ccccc12)N1CCN(C(=O)OCc2ccccc2)CC1 (centres undefined)	-6%	·	·	·	·
COc1ccc(Nc2nc(CC(C)=O)ns2)cc1	2%	111%	-5%	2.6µM*	-17%
CSc1nnc(CCCCCCCCc2nnc(SC)o2)o1	-3%	?	3%	13µM*	5%
O=[N+]([O-])c1cccc(-c2cc(-c3cc(Br)ccc3O)[nH]n2)c1	129%	4.7µM*	-36%	8.3µM*	-14%
